Measured values: PubChem BioAssay AID1159580 (chemical genetic matrix, 2015)
Values joined by “and” are separate entries in the source; they are usually repeats but may differ in a detail not shown here. Identical values can stand only once. Screen size: about 5,500 compounds; about 2,000 (36%) were called active. Inconclusive results (about 18%) are left out. Cut-off read from the data, not from the text of the source: active = normalized growth mostly below about 0.91 (no sharp cut-off); inconclusive = no clear call, values can overlap the other calls; inactive = mostly above about 0.92. Some of the results follow.

Test: chemical genetic growth profiling, strain panel (AID 1159580);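 note: tested at 20 µM; growth read once vehicle control cultures reached saturation at 30 °C; 1 = growth at the plate median or of vehicle wells; lower values mean less growth of the strain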
Settings: S. cerevisiae deletion strains, growth OD

Measured: normalized growth

NC(=O)NC(=O)Cc1ccccc1
inactive: locus YAL013W, strain DEP1, active compounds read low 1.03 | locus YAL021C, strain ccr4, active compounds read low 0.999 | locus YAL026C, strain drs2, active compounds read low 0.976 | locus YAL030W, strain snc1, active compounds read low 0.995 | locus YBL061C, strain skt5, active compounds read low 0.975 | locus YBR009C, strain hhf1, active compounds read low 1.04 | locus YBR021W, strain FUR4, active compounds read low 1.02 | locus YBR023C, strain chs3, active compounds read low 0.974 | locus YBR171W, strain sec66, active compounds read low 0.992 | locus YBR229C, strain ROT2, active compounds read low 0.995 | locus YBR231C, strain swc5, active compounds read low 1.01 | locus YBR279W, strain paf1, active compounds read low 0.979 | locus YCL011C, strain gbp2, active compounds read low 0.961 | locus YCL016C, strain dcc1, active compounds read low 0.96 | locus YCL029C, strain bik1, active compounds read low 0.997 | locus YCL069W, strain vba3, active compounds read low 1.01 | locus YCR088W, strain abp1, active compounds read low 0.993 | locus YDL005C, strain med2, active compounds read low 0.98 | locus YDL035C, strain GPR1, active compounds read low 1.02 | locus YDL040C, strain nat1, active compounds read low 0.991 | locus YDL074C, strain BRE1, active compounds read low 1.16 | locus YDL101C, strain DUN1, active compounds read low 1 | locus YDL134C, strain PPH21, active compounds read low 1 | locus YDL185W, strain tfp1, active compounds read low 0.992 | locus YDL192W, strain arf1, active compounds read low 0.991 | locus YDR001C, strain nth1, active compounds read low 0.98 | locus YDR069C, strain doa4, active compounds read low 0.99 | locus YDR101C, strain arx1, active compounds read low 0.994 | locus YDR137W, strain rgp1, active compounds read low 0.979 | locus YDR150W, strain NUM1, active compounds read low 1.01 | locus YDR159W, strain sac3, active compounds read low 0.997 | locus YDR162C, strain NBP2, active compounds read low 1.04 | locus YDR195W, strain ref2 0.994 | locus YDR297W, strain sur2, active compounds read low 0.996 | locus YDR318W, strain mcm21, active compounds read low 0.993 | locus YDR334W, strain swr1, active compounds read low 0.978 | locus YDR335W, strain msn5, active compounds read low 0.964 | locus YDR388W, active compounds read low 0.995 | locus YDR392W, strain spt3, active compounds read low 0.916 | locus YDR502C, strain sam2, active compounds read low 1.01 | locus YEL003W, strain gim4, active compounds read low 0.998 | locus YEL037C, strain rad23, active compounds read low 0.983 | locus YEL061C, strain CIN8 (second series), active compounds read low 0.976 | locus YEL061C, strain CIN8, active compounds read low 1.03 | locus YER015W, strain faa2, active compounds read low 0.99 | locus YER016W, strain bim1, active compounds read low 0.96 | locus YER110C, active compounds read low 0.998 | locus YER111C, strain swi4, active compounds read low 0.981 | locus YER155C, strain BEM2 (second series), active compounds read low 1.04 | locus YER155C, strain BEM2, active compounds read low 1 | locus YER167W, strain BCK2, active compounds read low 1 | locus YFR010W, strain ubp6, active compounds read low 1.01 | locus YGL078C, strain dbp3, active compounds read low 1 | locus YGL086W, strain mad1, active compounds read low 0.995 | locus YGL167C, strain pmr1, active compounds read low 1 | locus YGL173C, strain kem1, active compounds read low 1.04 | locus YGL227W, strain vid30, active compounds read low 1 | locus YGL240W, strain doc1, active compounds read low 1.04 | locus YGL248W, strain PDE1, active compounds read low 1 | locus YGL253W, strain hxk2, active compounds read low 0.955 | locus YGR078C, strain PAC10, active compounds read low 1.01 | locus YGR135W, strain pre9, active compounds read low 0.993 | locus YGR229C, strain SMI1, active compounds read low 1.13 | locus YGR252W, strain gcn5, active compounds read low 1.14 | locus YHR013C, strain ard1, active compounds read low 0.964 | locus YHR027C, strain rpn1, active compounds read low 0.999 | locus YHR030C, strain SLT2, active compounds read low 1 and 0.964 | locus YHR079C, strain IRE1 (second series), active compounds read low 1 | locus YHR079C, strain IRE1, active compounds read low 0.978 | locus YHR094C, strain hxt1, active compounds read low 1 | locus YHR129C, strain ARP1, active compounds read low 1 | locus YHR142W, strain chs7, active compounds read low 0.931 | locus YHR200W, strain rpn10, active compounds read low 0.991 | locus YIL066C, strain RNR3, active compounds read low 1.01 | locus YIL073C, strain SPO22, active compounds read low 0.979 | locus YIL125W, strain kgd1, active compounds read low 1 | locus YIR030C, strain dcg1, active compounds read low 0.995 | locus YJL092W, strain hpr5, active compounds read low 0.977 | locus YJL095W, strain BCK1 (second series), active compounds read low 0.967 | locus YJL095W, strain BCK1, active compounds read low 1.04 and 0.989 | locus YJL115W, strain asf1, active compounds read low 0.957 | locus YJL129C, strain trk1, active compounds read low 0.955 | locus YJL134W, strain LCB3, active compounds read low 1.01 | locus YJL154C, strain vps35, active compounds read low 0.984 | locus YJL164C, strain tpk1, active compounds read low 0.998 | locus YJL166W, strain qcr8, active compounds read low 1 | locus YJL168C, strain set2, active compounds read low 0.997 | locus YJL187C, strain SWE1 (second series), active compounds read low 0.995 | locus YJL187C, strain SWE1, active compounds read low 0.994 | locus YJR043C, strain POL32, active compounds read low 1.03 | locus YJR066W, strain TOR1, active compounds read low 0.931
